Results: PubChem BioAssay AID1159580 (chemical genetic matrix, 2015)
Several values for one entry are separate records, joined by “and”; a condition that tells them apart may be missing. Equal entries are not always repeated. Hit rate of the full screen: of about 5,500 compounds, about 2,000 (36%) were called active. Another 18% or so got no clear call; they are omitted. No stated cut-off is given here; in the data, active means normalized growth mostly below about 0.91 (no sharp cut-off); inconclusive means no clear call, values can overlap the other calls; inactive means mostly above about 0.92. This is one part of the list.

Test: chemical genetic growth profiling, strain panel (AID 1159580);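 further: tested at 20 µM; growth read once vehicle control cultures reached saturation at 30 °C; 1 = growth at the plate median or of vehicle wells; lower values mean less growth of the strain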
Settings: growth OD

Measured: normalized growth

CC1=C(CC(=O)O)c2cc(F)ccc2/C1=C\c1ccc(S(C)=O)cc1 (stereo unspecified)
inactive: S. cerevisiae deletion strains, locus YJR075W, strain HOC1, active compounds read low 1 | S. cerevisiae deletion strains, locus YKL009W, strain mrt4, active compounds read low 0.993 | S. cerevisiae deletion strains, locus YKL068W, active compounds read low 1.01 | S. cerevisiae deletion strains, locus YKL085W, strain MDH1 (second series), active compounds read low 1.02 | S. cerevisiae deletion strains, locus YKL085W, strain MDH1, active compounds read low 1.02 | S. cerevisiae deletion strains, locus YKL160W, strain elf1, active compounds read low 1 | S. cerevisiae deletion strains, locus YKL190W, strain CNB1, active compounds read low 1.01 | S. cerevisiae deletion strains, locus YKR001C, strain vps1, active compounds read low 0.997 | S. cerevisiae deletion strains, locus YKR026C, strain gcn3, active compounds read low 1.01 | S. cerevisiae deletion strains, locus YKR091W, strain srl3, active compounds read low 1.02 | S. cerevisiae deletion strains, locus YLL001W, strain dnm1, active compounds read low 0.998 | S. cerevisiae deletion strains, locus YLL026W, active compounds read low 1.03 | S. cerevisiae deletion strains, locus YLL041C, strain sdh2, active compounds read low 1.02 | S. cerevisiae deletion strains, locus YLR027C, strain aat2, active compounds read low 1.02 | S. cerevisiae deletion strains, locus YLR039C, strain RIC1, active compounds read low 1.01 | S. cerevisiae deletion strains, locus YLR058C, strain SHM2, active compounds read low 1 | S. cerevisiae deletion strains, locus YLR102C, strain apc9, active compounds read low 1.02 | S. cerevisiae deletion strains, locus YLR113W, strain HOG1, active compounds read low 1 | S. cerevisiae deletion strains, locus YLR221C, strain rsa3, active compounds read low 0.999 | S. cerevisiae deletion strains, locus YLR258W, strain gsy2, active compounds read low 1.01 | S. cerevisiae deletion strains, locus YLR262C, strain YPT6 (second series), active compounds read low 1.02 | S. cerevisiae deletion strains, locus YLR262C, strain YPT6, active compounds read low 0.995 | S. cerevisiae deletion strains, locus YLR268W, strain sec22, active compounds read low 1.06 | S. cerevisiae deletion strains, locus YLR320W, strain mms22, active compounds read low 1 | S. cerevisiae deletion strains, locus YLR330W, strain CHS5, active compounds read low 1.01 | S. cerevisiae deletion strains, locus YLR342W, strain FKS1 (second series), active compounds read low 1.02 | S. cerevisiae deletion strains, locus YLR342W, strain FKS1, active compounds read low 0.99 | S. cerevisiae deletion strains, locus YLR357W, strain rsc2, active compounds read low 1.05 | S. cerevisiae deletion strains, locus YLR370C, strain arc18, active compounds read low 1.03 | S. cerevisiae deletion strains, locus YLR371W, strain rom2, active compounds read low 1.03 | S. cerevisiae deletion strains, locus YLR384C, strain iki3, active compounds read low 1.02 | S. cerevisiae deletion strains, locus YLR418C, strain cdc73, active compounds read low 1.02 | S. cerevisiae deletion strains, locus YML016C, strain PPZ1, active compounds read low 1 | S. cerevisiae deletion strains, locus YML032C, strain rad52, active compounds read low 1.03 | S. cerevisiae deletion strains, locus YML120C, strain ndi1, active compounds read low 1.03 | S. cerevisiae deletion strains, locus YML124C, strain tub3, active compounds read low 1.01 | S. cerevisiae deletion strains, locus YMR058W, strain fet3, active compounds read low 1.03 | S. cerevisiae deletion strains, locus YMR078C, strain ctf18, active compounds read low 1.01 | S. cerevisiae deletion strains, locus YMR125W, strain sto1, active compounds read low 1.02 | S. cerevisiae deletion strains, locus YMR129W, active compounds read low 1.02 | S. cerevisiae deletion strains, locus YMR205C, strain PFK2, active compounds read low 1.03 | S. cerevisiae deletion strains, locus YMR223W, strain ubp8, active compounds read low 0.995 | S. cerevisiae deletion strains, locus YMR231W, strain pep5, active compounds read low 1.02 | S. cerevisiae deletion strains, locus YMR263W, strain SAP30, active compounds read low 1.01 | S. cerevisiae deletion strains, locus YMR307W, strain GAS1, active compounds read low 1 and 1.02 | S. cerevisiae deletion strains, locus YNL067W, strain RPL9B, active compounds read low 1.01 | S. cerevisiae deletion strains, locus YNL071W, strain lat1, active compounds read low 1.02 | S. cerevisiae deletion strains, locus YNL128W, strain TEP1, active compounds read low 1.03 | S. cerevisiae deletion strains, locus YNL153C, strain GIM3, active compounds read low 1.01 and 1.06 | S. cerevisiae deletion strains, locus YNL175C, strain NOP13, active compounds read low 1.02 | S. cerevisiae deletion strains, locus YNL183C, strain NPR1, active compounds read low 0.946 | S. cerevisiae deletion strains, locus YNL197C, strain WHI3, active compounds read low 1.02 | S. cerevisiae deletion strains, locus YNL209W, strain ssb2, active compounds read low 1.02 | S. cerevisiae deletion strains, locus YNL224C, strain SQS1, active compounds read low 1.02 | S. cerevisiae deletion strains, locus YNL233W, strain BNI4, active compounds read low 1.01 | S. cerevisiae deletion strains, locus YNL248C, strain rpa49, active compounds read low 1 | S. cerevisiae deletion strains, locus YNL250W, strain rad50, active compounds read low 1.01 | S. cerevisiae deletion strains, locus YNL271C, strain bni1, active compounds read low 1.01 | S. cerevisiae deletion strains, locus YNL298W, strain CLA4, active compounds read low 0.991 | S. cerevisiae deletion strains, locus YNL307C, strain MCK1, active compounds read low 1.03 | S. cerevisiae deletion strains, locus YNL322C, strain KRE1 (second series), active compounds read low 1.02 | S. cerevisiae deletion strains, locus YNL322C, strain KRE1, active compounds read low 1.01 | S. cerevisiae deletion strains, locus YNR049C, strain mso1, active compounds read low 1.03 | S. cerevisiae deletion strains, locus YNR052C, strain pop2, active compounds read low 1.02 | S. cerevisiae deletion strains, locus YOL006C, strain TOP1, active compounds read low 0.99 | S. cerevisiae deletion strains, locus YOL012C, strain htz1 1.13 | S. cerevisiae deletion strains, locus YOL147C, strain pex11, active compounds read low 1.02 | S. cerevisiae deletion strains, locus YOR001W, strain rrp6, active compounds read low 1.04 | S. cerevisiae deletion strains, locus YOR061W, strain CKA2, active compounds read low 1 | S. cerevisiae deletion strains, locus YOR069W, strain VPS5, active compounds read low 1.01 | S. cerevisiae deletion strains, locus YOR070C, strain gyp1, active compounds read low 1.01 | S. cerevisiae deletion strains, locus YOR080W, strain dia2, active compounds read low 1.04 | S. cerevisiae deletion strains, locus YOR083W, strain WHI5 (second series), active compounds read low 1.03 | S. cerevisiae deletion strains, locus YOR083W, strain WHI5, active compounds read low 0.986 | S. cerevisiae deletion strains, locus YOR106W, strain vam3, active compounds read low 1.01 | S. cerevisiae deletion strains, locus YOR136W, strain idh2, active compounds read low 1.01 | S. cerevisiae deletion strains, locus YOR144C, strain elg1, active compounds read low 1.02 | S. cerevisiae deletion strains, locus YOR184W, strain ser1, active compounds read low 1.01 | S. cerevisiae deletion strains, locus YOR231W, strain MKK1, active compounds read low 0.975 | S. cerevisiae deletion strains, locus YOR265W, strain rbl2, active compounds read low 1.02 | S. cerevisiae deletion strains, locus YOR270C, strain vph1, active compounds read low 1.04 | S. cerevisiae deletion strains, locus YOR290C, strain snf2, active compounds read low 1.02 | S. cerevisiae deletion strains, locus YOR316C, strain cot1, active compounds read low 1.02 | S. cerevisiae deletion strains, locus YPL051W, strain arl3, active compounds read low 0.996 | S. cerevisiae deletion strains, locus YPL055C, strain LGE1, active compounds read low 0.98 | S. cerevisiae deletion strains, locus YPL078C, strain atp4, active compounds read low 1.01 | S. cerevisiae deletion strains, locus YPL106C, strain sse1, active compounds read low 1.03 | S. cerevisiae deletion strains, locus YPL240C, strain hsp82, active compounds read low 1.02 | S. cerevisiae deletion strains, locus YPL241C, strain CIN2, active compounds read low 1.01 | S. cerevisiae deletion strains, locus YPL256C, strain CLN2, active compounds read low 0.994 | S. cerevisiae deletion strains, locus YPR119W, strain clb2, active compounds read low 1.02 | S. cerevisiae deletion strains, locus YPR141C, strain kar3, active compounds read low 1.02 | S. cerevisiae deletion strains, locus YPR163C, strain tif3, active compounds read low 1.02 | S. cerevisiae deletion strains, locus YPR167C, strain met16, active compounds read low 1.02 | S. cerevisiae deletion strains, strain wtn01, active compounds read low 1.03 | S. cerevisiae strains, strain wild type, active compounds read low 1.01
